PREPL inhibitor – inhibits the human prolyl oligopeptidase-like enzyme. recombinant PREPL, fluorescence polarization activity-based probe. Q4J6C6. AID 2751. hit rate 0.68% among 320,000. inhibition, % at 5.96 µM;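 further: 0% = enzyme with DMSO and 100% = wells lacking enzyme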
PP1 counter – counter-screen for PP5 inhibitors: inhibitors of human PP1-alpha | P62136 | purified PP1alpha, OMFP fluorescence | inhibition, % at 6.7 µM | hit rate 0.9% among 320,000 | AID 2235;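 active means inhibition above the mean inhibition of all tested compounds plus 3 SD, computed separately for each screening campaign, cut at about 15% in these data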
FID counter – fluorescent intercalator displacement, NS3 helicase counter-screen | DNA fluorescent intercalator displacement, fluorescence | inhibition, % at 7.9 µM | hit rate 0.17% among 290,000 | AID 1845; in the data active means inhibition above about 37%;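 further: 0% = vehicle and 100% = reference compound; higher means more ethidium bromide displaced from hairpin DNA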
PP5 primary – inhibitors of human protein phosphatase 5 (PP5); P53041; purified PP5c, OMFP substrate fluorescence; inhibition, % at 6.7 µM; hit rate 0.18% among 320,000;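 active means inhibition above the campaign's mean inhibition across all tested compounds plus 3 SD, cut at about 9.5% in these data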;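 further: 0% = DMSO only and 100% = 100 µM cantharidin control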
Target sequence (P53041 whole entry, looked up): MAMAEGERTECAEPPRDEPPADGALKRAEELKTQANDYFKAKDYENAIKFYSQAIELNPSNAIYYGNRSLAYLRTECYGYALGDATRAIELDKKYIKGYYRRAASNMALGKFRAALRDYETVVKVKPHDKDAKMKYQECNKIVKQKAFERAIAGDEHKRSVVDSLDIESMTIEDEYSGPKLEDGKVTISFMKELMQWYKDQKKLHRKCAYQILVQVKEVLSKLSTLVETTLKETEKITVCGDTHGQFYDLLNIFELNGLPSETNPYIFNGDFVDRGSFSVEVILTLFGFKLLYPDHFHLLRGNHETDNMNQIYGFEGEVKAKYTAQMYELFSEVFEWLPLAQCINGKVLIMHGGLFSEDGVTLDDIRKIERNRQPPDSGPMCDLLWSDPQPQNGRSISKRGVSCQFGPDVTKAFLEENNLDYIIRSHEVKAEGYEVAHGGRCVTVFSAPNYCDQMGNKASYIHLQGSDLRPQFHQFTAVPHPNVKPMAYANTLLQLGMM
TMEM16A inh – inhibitors of mouse TMEM16A calcium-activated chloride channel; HEK293 TMEM16A/YFP iodide influx fluorescence, ionomycin; normalized B-score (activity score, 25-100; higher = stronger inhibition) at 10 µM; hit rate 1.2% among 310,000; Q8BHY3;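 active means ratio plate-corrected score three or more library SD toward inhibition, starting fluorescence score within five deviations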;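 further: score derived from kinetic fluorescence span divided by baseline fluorescence per well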
TMEM16A act – activates or potentiates the mouse TMEM16A chloride channel | HEK293 TMEM16A/YFP-H148Q/I152L, iodide quench fluorescence; active compounds read low | hit rate 0.3% among 340,000 | Q8BHY3 | AID 623877 | B-score at 10 µM;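 active means fluorescence-ratio B-score plate-corrected deviation score at least 3 library SD below zero, with starting fluorescence score within 5 deviations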;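 further: channel opened by trigger with iodide after compound preincubation; score built on the fluorescence ratio of max minus min over baseline; more negative score means more quench and so TMEM16A activation or potentiation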
PP5 inh confirm – confirmation of human PP5 phosphatase inhibitors. shares compounds with PP5 primary. Purified PP5, fluorogenic phosphatase substrate, fluorescence. inhibition, % at 6.7 µM. hit rate 22% among 460; in the data active means inhibition above about 9.5%
PP1 counter 3x – inhibits human PP1 phosphatase in PP5 counter-screen. PP1 enzyme, fluorescent phosphatase substrate. inhibition, % at 6.7 µM. shares compounds with PP5 primary. hit rate 4% among 460; in the data active means inhibition above about 16%
PREPL inh cf – human PREPL inhibition, confirmation | shares compounds with PREPL inhibitor | hit rate 67% among 2,000 | recombinant PREPL, fluorescence polarization activity probe | inhibition, % at 5.96 µM;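 further: 0% = protein with DMSO and 100% = wells lacking protein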
TMEM16A reconf – reconfirmed blocker of mouse TMEM16A calcium-activated chloride channel; shares compounds with TMEM16A inh; HEK293 TMEM16A/YFP-H148Q, iodide quench fluorescence; ionomycin added to raise cell calcium; inhibition, % at 10 µM; hit rate 39% among 2,300; AID 652189;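 active means mean duplicate percent inhibition, scaled so buffer wells are 0 and the reference blocker 100, over three buffer SD above buffer mean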
TMEM16A Ca cntr – calcium mobilization counter-screen hit for TMEM16A inhibitor series; AID 652231; hit rate 2% among 2,300; shares compounds with TMEM16A inh; calcium response (% of ionomycin), % at 10 µM; TMEM16A/YFP HEK293, Fluo4 calcium mobilization;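 active means duplicate-averaged calcium signal over 20% of the ionomycin maximum, relative to buffer baseline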;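 further: each well's signal is peak minus trough fluorescence divided by its pre-addition baseline; 0% = buffer wells and 100% = ionomycin wells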
YFP-HEK293 quench – acts in parental YFP-HEK293 cells lacking TMEM16A, counter-screen; shares compounds with TMEM16A inh; iodide YFP quench, ionomycin; YFP ratio F(max-min)/F0 at 10 µM; 2,300 tested, under 10 active;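 active means yellow fluorescent protein signal ratio exceeding the buffer control mean by over 5 SD of those controls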;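 further: ratio is mean of duplicate wells from kinetic YFP trace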
ClC-1 rat inh – blocks the rat ClC-1 voltage-dependent chloride channel | shares compounds with TMEM16A inh | CHO ClC-1-YFP, iodide influx fluorescence quench; iodide control reads 0, buffer control 100 | ratio percent, % at 10 µM | 2,300 tested, under 10 active | AID 652236;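 active means duplicate-mean ratio percent above the mean of iodide-only control wells, which defines zero, plus 5 of their SD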;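 further: higher percent means stronger block of ClC-1 iodide influx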
Active calls of the source: *; i = inactive; x = no result given. Sampled rows, rich in hits. Any-hit rate of the full collection: about 2.7%. Unless noted, no stated cut-off is given here; in the data, active means inhibition above about 43%; inactive means the rest.

SMILES | PREPL inhibitor | PP1 counter | FID counter | PP5 primary | TMEM16A inh | TMEM16A act | PP5 inh confirm | PP1 counter 3x | others
CCN1C(=O)/C(=C\c2ccc(F)cc2)N=C1SCC(=O)NCc1ccco1 | -10.2 | -2.2 | -2.8 | 1.2 | i | i | x | x
CC1CC(NS(=O)(=O)c2cc3c4c(c2)CCN4C(=O)CC3)CC(C)(C)C1 (stereo unspecified) | 9.1 | -2.2 | x | 1.0 | i | i | x | x
Cc1cc(C)nc(/N=C(\N)N(Cc2ccccc2)Cc2ccccc2)n1 | 11.6 | -0.8 | 10.7 | 3.2 | i | i | x | x
C[C@H](NC(=O)c1nc[nH]c1C(=O)N[C@@H](CCCCNC(=O)OC(C)(C)C)C(=O)OC(C)(C)C)C(=O)OC(C)(C)C | -0.1 | 7.9 | x | 9.6* | i | i | 5.3 | 5.7
O=C(COc1cccc2ccccc12)Nc1nc2ccccc2[nH]1 | -1.4 | -0.4 | -12.8 | 10.5* | i | i | 4.8 | 3.0
Cc1cccc(NC(=O)c2nc[nH]c2C(=O)N[C@@H](CCCCNC(=O)OC(C)(C)C)C(=O)OC(C)(C)C)c1 | 11.0 | 3.3 | x | 11.4* | i | i | 5.2 | 5.8
CC(C)(C)OC(=O)NCCCCCNC(=O)c1[nH]cnc1C(=O)N[C@@H](CCCCNC(=O)OC(C)(C)C)C(=O)OC(C)(C)C | -0.8 | 6.2 | -47.9 | 13.1* | i | i | 5.4 | 5.8
CC(=O)c1ccc(NC2=C(N3CCOCC3)C(=O)c3ccccc3C2=O)cc1 | 14.6 | 4.3 | 2.1 | 10.5* | i | i | 16.2* | 0.1
CCOC(=O)C1CCCC12Nc1cccc3cccc(c13)N2 (stereo unspecified) | x | x | x | x | x | i | x | x
CCSc1nnc(-c2cnn(-c3ccccc3)c2-n2cccc2)n1C | -8.5 | -2.8 | -41.6 | 2.4 | i | i | x | x
CCOC(=O)/C=C/C(=O)Nc1ccc(S(=O)(=O)Nc2c(C)cc(C)cc2C)cc1 | -9.2 | -4.2 | -7.5 | 9.6* | i | i | 2.9 | 4.8
C=C(C)C1CC=C(C)/C(=N/NC(=O)CNc2ccc(OCC)cc2)C1 (stereo unspecified) | 46.2* | 7.1 | -10.3 | 9.6* | 25* | i | -0.4 | 5.8 | PREPL inh cf=9.6;TMEM16A reconf=i;TMEM16A Ca cntr=i;YFP-HEK293 quench=-1.07;ClC-1 rat inh=-0.5
CC(C)C[C@H](NC(=O)c1nc[nH]c1C(=O)N[C@@H](CCCCNC(=O)OC(C)(C)C)C(=O)OC(C)(C)C)C(=O)OCc1ccccc1 | 10.7 | 12.9 | -49.4 | 10.9* | i | i | 7.6 | 9.4
CN(C)S(=O)(=O)n1cc(/C=C(\NC(=O)c2ccccc2F)C(=O)N2CCCC2)c2ccccc21 | 22.3 | -0.9 | -43.4 | -3.9 | i | i | x | x
CCOc1ccc(NC(=S)Nc2ccc3nsnc3c2)cc1 | 43.8* | 10.5 | -4.4 | 11.6* | i | i | 49.2* | 3.0 | PREPL inh cf=13.1
COCCn1c(N)c(Sc2ccc(Cl)cc2)c(=O)[nH]c1=O | 0.8 | -2.4 | -4.2 | 1.6 | i | i | x | x
COc1ccc2occ(C(=O)c3coc4ccc(O)c(CN(C)C)c34)c2c1 | 35.0 | 1.4 | 9.9 | 10.8* | i | i | -2.1 | -2.0
CC(C)(C)OC(=O)[C@H](Cc1ccccc1)NC(=O)c1nc[nH]c1C(=O)NC1CCN(C(=O)OC(C)(C)C)CC1 | 12.3 | 9.1 | -41.3 | 10.1* | i | i | 10.1* | 9.6
Cc1cc(C)cc(OCC(=O)Nc2nc(-c3cccnc3)cs2)c1 | -2.5 | 0.6 | -18.8 | 2.6 | i | i | x | x
O=c1[nH]c(-c2ccccc2)ncc1OCc1ccccc1 | x | x | x | x | x | i | x | x
Cc1ccc(NC2=C(N3CCOCC3)C(=O)c3ccccc3C2=O)cc1 | 12.6 | 1.4 | 8.2 | 10.5* | i | i | 29.6* | -0.7
Cc1cccc(C(=O)Nc2ccc(N3CCN(C(=O)c4ccco4)CC3)cc2)c1 | 1.9 | 2.4 | -28.4 | 1.9 | i | i | x | x
O=C(c1ccc([N+](=O)[O-])cc1)N1CCN(c2ncc(Br)cn2)CC1 | 9.1 | -4.1 | -7.9 | 10.7* | i | i | -3.5 | -2.6
CC(C)C[C@H](NC(=O)c1[nH]cnc1C(=O)N[C@@H](C)c1ccccc1)C(=O)OC(C)(C)C | -34.7 | 9.3 | -27.1 | 9.9* | i | i | 9.7* | 8.8
COc1ccc(C(C)C)cc1S(=O)(=O)N1CC(C)OC(C)C1 (stereo unspecified) | 3.9 | -6.0 | -18.9 | 10.0* | i | i | -2.9 | -2.6
SMILES | PREPL inhibitor | PP1 counter | FID counter | PP5 primary | TMEM16A inh | TMEM16A act | PP5 inh confirm | PP1 counter 3x | others
Nc1nc(SCC(=O)N2CCc3ccccc3C2)[nH]c(=O)c1-c1ccccc1 | -4.5 | -1.5 | -4.2 | 0.0 | i | i | x | x | TMEM16A reconf=i;TMEM16A Ca cntr=i;YFP-HEK293 quench=-1.02;ClC-1 rat inh=-15.0
Cc1cc(N2CCOCC2)nc2ccc(NC(=O)CCC(=O)N3CCN(c4ccccc4F)CC3)cc12 | 32.7 | 0.4 | -7.7 | 1.1 | i | i | x | x
CC(C)(C)OC(=O)NCCCC[C@H](NC(=O)c1nc[nH]c1C(=O)N[C@@H](CCCCNC(=O)OC(C)(C)C)C(=O)OC(C)(C)C)C(=O)OC(C)(C)C | 3.6 | 11.1 | x | 15.6* | i | i | 10.8* | 12.3
O=C(Cc1ccccc1[N+](=O)[O-])NCCC1=CCCCC1 | 2.3 | 3.5 | -2.3 | -0.1 | i | i | x | x
CC(C)(C)OC(=O)NCCCC[C@H](NC(=O)c1nc[nH]c1C(=O)NC1CCN(C(=O)OC(C)(C)C)CC1)C(=O)OC(C)(C)C | 5.4 | 9.7 | x | 11.4* | i | i | 8.8 | 9.5
O=S(Cc1ccc(Br)cc1)Cc1nnc(SCc2ccc(Br)cc2)n1-c1ccccc1 (stereo unspecified) | 24.0 | 8.8 | -26.2 | -0.8 | i | i | x | x
CCOC(=O)C1Cc2ccccc2C(=O)O1 (stereo unspecified) | 3.4 | -0.9 | 0.7 | 1.5 | i | i | x | x
